Bioassay records from PubChem.
Shown is part of a subset that was picked to be rich in hits.
Pf Dd2 inh – qHTS Primary assay for Inhibitors of Plasmodium falciparum Dd2 growth in vitro | 4.3% of 120,000 active | Potency, µM (highest dose often 28.9 µM), without a hit: at the top dose activity, negative = inhibition, most hits filed as inhibitors | P. falciparum Dd2 growth, SYBR Green, 72 h; active means well fitted inhibition curve with a large enough effect;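 further: plate controls were DMSO vehicle for no effect and reference drug for full effect; nearly all actives have a fitted effect of over 65% in size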
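Readout: SYBR Green fluorescence, 485 nm excitation, 535 nm emission, after ~16 h lysis at 37C. Before that, Dd2-infected red cells (2.5% hematocrit) grew 72 h with compound, 29 uM top final concentration.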
Starred values were filed as active, the others as inactive; i = inactive; [ ] = another dose, or the depositor's remark. Potency means the concentration at half of the fitted maximal effect.

SMILES	Pf Dd2 inh
CCCCc1ncc(CN2CCCC(C(=O)Nc3ccccc3-c3ccc(OC)cc3)C2)[nH]1 (configuration not stated)	8.9µM*
COc1ccc(-c2nnc([C@H]3CCN(Cc4cccc(C#N)c4)C3)o2)cc1	14µM*
CC(=O)N1CCC2(CC1)CN(C(=O)CCCNC(N)=O)Cc1ccccc1O2	1%
Cc1cc(CNC(=O)c2cccc(F)c2F)c2[nH]c(C)c(C)c2c1	10µM*
COCCO[C@H]1C(=O)N(C2CCN(C(=O)c3cc4ccccc4[nH]3)CC2)[C@H]1c1ccncc1	i
Cc1ccc(CN2C[C@@H]3C(=O)N(Cc4ccc5c(c4)OCO5)C(=O)[C@@H]3C2)cc1	-22%
CC(C)(CC(=O)O)CC(=O)N[C@H]1C[C@H]2C(=O)Nc3ccc(/C=C/c4ccccc4)cc3C(=O)N2C1	26%
O=C1NCc2ccccc2CC12CCCN2Cc1ccc(O)cc1O (configuration not stated)	-8%
COc1ccc(-c2nc3n(n2)C(=O)CC(c2ccc(Cl)cc2)S3)cc1 (configuration not stated)	39%
Cc1ccc(C(=O)N2CCN(c3nnc4ccccn34)CC2)cc1	-14%
CN(Cc1ccccn1)C(=O)CC(c1cccc(O)c1)c1ccccc1Cl (configuration not stated)	i
Cc1ccc(S(=O)(=O)N2C[C@@H](C(N)=O)[C@H](C3CCN(C)CC3)C2)cc1Cl	-4%
O=C(NCC1Cn2cccc2C(=O)N1Cc1ccccc1)c1ccncc1 (configuration not stated)	-7%
COc1cc2c(c(OC)c1)C(c1cc(OC)c(OC)c(OC)c1)CC(=O)N2 (configuration not stated)	-26%
COc1ccc(S(=O)(=O)c2c(Nc3ccccc3F)sc(C(=O)c3cccc(OC)c3)c2N)cc1	11µM*
CC1CCC(Nc2ncnc3onc(-c4ccc(Cl)cc4)c23)CC1 (configuration not stated)	4.5µM*
O=C(Nc1ccccc1)c1cccc2c(=O)c3c([nH]c12)CCCC3	4.5µM*
COc1ccc(CCCN2C(=O)O[C@@H]3CN(c4cc(OC)ncn4)C[C@@H]32)cc1	-8%
Cn1ncc(N2CCC(NC(=O)c3ccsc3)CC2)cc1=O	-17%
O=C1CC2(CCN([S+](=O)([O-])c3cccc(C(F)(F)F)c3)CC2)Oc2ccccc2N1	i
COc1cccc(CN2C(=O)C3(SCC(=O)N3c3cc(C)cc(C)c3)c3ccccc32)c1 (configuration not stated)	i
O=C(N[C@H]1CCN2C(=O)N(c3cccc4nsnc34)C(=O)[C@@H]2C1)c1ccnc(Cl)c1	i
CCN1c2cc(C(=O)NCc3ccc(F)cc3Cl)ccc2C(=O)N2CCCCC21 (configuration not stated)	i
CCCOc1ccc(C(=O)NCC(c2ccc(OC)cc2)N2CCCCC2)cc1 (configuration not stated)	-25%
COc1ccccc1N1CCN(C2CCCN(Cc3nc(C(N)=O)no3)C2)CC1 (configuration not stated)	-21%
SMILES	Pf Dd2 inh
COc1cccc(N2C(=O)N(Cc3ccc(C#N)cc3)c3ccccc3S2(=O)=O)c1	-16%
O=C(O)CC1(CC(=O)N[C@H]2CO[C@H]3[C@@H]2OC[C@@H]3n2nnnc2Oc2ccccc2)CCCC1	21%
Cc1nc(C)c(C(=O)N2CCCC(COc3ccccc3C(=O)N3CCCC3)C2)s1 (configuration not stated)	-1%
COc1ccccc1Cc1nc(-c2nnn3c2COC(c2ccc(Cl)cc2)C3)no1 (configuration not stated)	-22%
O=C(COc1ccccc1)Nc1ccc2nc(SCC(=O)N3CCOCC3)sc2c1	i
Cc1ccccc1Cn1nnc2c(=O)[nH]c(C3CCCN(C(=O)c4ccc(F)cc4)C3)nc21 (configuration not stated)	-3%
CC(C)(C)OC(=O)N1CCC(c2c(C(=O)NC3CCCCC3)cnn2-c2ccc(F)cc2F)CC1	-11%
COC(=O)c1nc2n(n1)C(c1cc(OC)ccc1OC)C=C(c1ccc(Br)cc1)N2 (configuration not stated)	11%
Cc1ccc(OCCSc2nc3ccc(NC(=O)c4ccc(F)cc4)cc3s2)cc1	21%
Cc1ccc(CN2C(=O)C3(CCOCC3)CC2c2nnnn2C(C)(C)C)cc1 (configuration not stated)	38%
COc1ccc(N2CCN(C(=O)CCc3c(C)nc4cc(-c5ccc(Cl)cc5)nn4c3C)CC2)cc1	i
CN1CCN(CC(N)C2CCCCC2)CC1 (configuration not stated)	1%[44.1 µM]
O=C(c1cc(Cl)ccc1F)N1CCC[C@H]1c1nc(-c2ccccc2)no1	-5%
CCCCN(C)CCNC(=O)C1CCN(c2nc3ccc(CC)cc3s2)CC1	10µM*
Cc1ccc(C)c(NS(=O)(=O)c2ccc3c(c2)n(C)c(=O)n3C)c1	15%
COc1ccc(C(=O)c2cn(Cc3cccc(C)c3)c3cc4c(cc3c2=O)OCCO4)cc1OC	7.9µM*
O=C(c1cccc(F)c1)N1CCC(n2cnnc2-c2ccccc2)CC1	14%
CCOc1ccc(-n2nc3ccc(NC(=O)c4ccc(-c5cccc(Cl)c5)o4)cc3n2)cc1	2.8µM*
O=C1COc2ccc(-c3ccoc3)nc2CN1Cc1ccc(C(F)(F)F)cc1	13µM*
